TROY signal inh: inhibitors of TROY-dependent NF-kB signaling; AID 1347056; actives 0.98% (n = 360,000); inhibition, % at 10 µM; Q293 LMP1-TROYcd NF-kB luciferase reporter, 4 h;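 active = compounds whose plate-normalised and pattern-corrected inhibition of the luciferase reporter signal at the single screening dose is 50% or more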
TRPM1 prom inh: MITF TRPM1 promoter inhibition in SK-MEL-5 cells | SK-MEL-5 TRPM1 promoter luciferase, 24 h | inhibition, % at 12.5 µM | actives 0.83% (n = 330,000);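 active = mean inhibition across replicates of 60% or more, whatever share of single replicates reaches that level; inconclusive = some that reach 60%, reason not given; inactive = mean inhibition across replicates below 60%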
Peg3 prom inh: Peg3 promoter activity inhibition. HeLa PEG-Prom luciferase reporter, luminescence, overnight. inhibition, % at 20 µM. actives 1.7% (n = 360,000). AID 588405;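 active = inhibition of at least 50% at 20 µM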
EBV LMP1 NFkB: reduces LMP1-driven NF-kappaB luciferase signal | LMP1-induced NF-kappaB luciferase reporter cells, luminescence | inhibition, % at 12.5 µM | actives 0.69% (n = 350,000) | AID 504558; in the data active = inhibition above about 41%; inconclusive = no clear call, values can overlap the other calls;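 note: 0% = neutral control wells and 100% = reference inhibitor control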
Shn3 inh set2: Schnurri-3 reporter inhibition in Clone20 osteoblasts; Clone20 osteoblast Shn3 3'UTR firefly luciferase, 24 h; inhibition, % at 12.5 µM; actives 0.52% (n = 360,000);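 active = mean inhibition of at least 75% with every replicate also reaching 75%; inconclusive = mean inhibition at least 75% but some replicate below; inactive = mean inhibition below 75%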;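 note: 0% = median of neutral control wells and 100% = pilot-screen positive control compound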
TWEAK-Fn14 inh: inhibitors of TWEAK-Fn14 interaction signaling; TWEAK-stimulated Fn14 reporter cells, luciferase luminescence, 8 h; actives 2% (n = 360,000); inhibition, % at 10 µM; in the data active = inhibition above about 50%
An asterisk follows results filed as active; u = inconclusive; x = no result shown. The list is not random: actives were taken first. Their share in the collection is about 4.1%.

SMILES | TROY signal inh | TRPM1 prom inh | Peg3 prom inh | EBV LMP1 NFkB | Shn3 inh set2 | TWEAK-Fn14 inh
CCCOc1cccc(-c2cc(C(=O)N/N=C/c3ccccn3)c3ccccc3n2)c1 | 41 | 90* | 5 | 15 | 38 | 94*
CC(=O)/C(=C/N(C)C)C(=O)Nc1ccc(Cl)cc1Cl | 14 | 1 | -13 | 0 | 12 | -3
O=C(Cn1nnc(-c2ccccc2)n1)Nc1cccc(S(=O)(=O)N2CCOCC2)c1 | -3 | 2 | 16 | -5 | -6 | 8
CCCCCCC(=O)Nc1ccc(C(=O)N/N=C/c2cccnc2)cc1 | 4 | -1 | 9 | -9 | -4 | 12
Cc1ccc2c(c1)N(CC(=O)OCC(=O)NCc1ccccc1)C(=O)CO2 | 12 | 10 | 12 | 2 | -6 | -8
COc1cccc(/C=N\NC(=O)c2ccc(C)nc2)c1 | -19 | 0 | 1 | 86* | -29 | -7
Cc1ccc(-n2nc3c(N4CCC(C(=O)NCc5ccccc5C)CC4)nnc(C)c3c2C)cc1 | 12 | 94* | 89* | 2 | 32 | -16
Cc1c(NC(=O)c2cccc(NC(=O)COc3ccccc3C#N)c2)c(=O)n(-c2ccccc2)n1C | -59 | 51 | 0 | 54* | 10 | -12
CC(=O)N1CCN(c2ccc(NC(=O)c3ccc([N+](=O)[O-])o3)cc2Cl)CC1 | 8 | 95* | 101* | -26 | 96* | 29
CCN(CC)c1c([N+](=O)[O-])ncn1C | 1 | 3 | 4 | 5 | -5 | 1
O=C1N(c2ccccc2)C[C@@H]2C[C@@H](c3cccs3)N3CCC[C@@]123 | 1 | 3 | 73* | 0 | 48 | 26
O=c1[nH]c2ccccc2c(O)c1SCCO | -13 | 3 | 1 | -11 | -14 | 4
O=C(N[C@H]1C/C=C\C[C@@H](CC(=O)N(CCO)Cc2ccccc2)C(=O)NC[C@H](c2ccccc2)OC1=O)OCC1c2ccccc2-c2ccccc21 | 21 | x | 75* | -2 | -6 | 51*
COC(=O)C1=C(C(=O)OC)[C@@H]2N(Cc3ccccc3)c3ccccc3[C@@]23C[C@@H](C(=O)OC)N(C(=O)c2cccs2)C3=N1 | 29 | 2 | 81* | 5 | 5 | 61*
CS(=O)(=O)N1CCCC(C(=O)NCCc2ccccc2)C1 (stereo not drawn) | 35 | 0 | -2 | 1 | -13 | 69*
COc1cc(OC)cc(C(=O)N[C@H](C(=O)Nc2c(C)n(C)n(-c3ccccc3)c2=O)C(C)C)c1 | 10 | x | 7 | 27 | 8 | 3
Cc1ccc(CNC(=O)C2CCC(=O)N2Cc2ccc(F)cc2)cc1 (stereo not drawn) | 5 | 4 | -33 | -2 | -13 | -18
CCCC1(c2ccsc2)NC(=O)NC1=O (stereo not drawn) | -4 | -6 | -8 | -4 | 9 | -8
COc1ccc(OC)c(S(=O)(=O)Nc2ccc3c(c2)OCCO3)c1 | 76* | x | 19 | 27 | -4 | 84*
Cc1ccc(S(=O)(=O)Nc2cccc3cccnc23)cc1 | 79* | 83* | 109* | -8 | 27 | 107*
CCCn1c(C)cc(C(=O)CSc2nc3ccccc3c(=O)n2Cc2ccco2)c1C | 48 | -35 | -271 | -56 | -29 | 59*
COc1ccc(-c2csc(/C(C#N)=C\c3ccc(O)c([N+](=O)[O-])c3)n2)cc1OC | 36 | 4 | 50 | -2 | -8 | 60*
Cc1ccc(-c2cc(-c3ccccc3)no2)cc1 | -26 | -36 | -233 | -44 | -76 | 60*
COc1cc(OC)nc(C(NC(=O)C2CCN(Cc3c[nH]c4ccccc34)CC2)c2ccc(Cl)cc2)n1 (stereo not drawn) | 18 | x | 101* | x | -3 | -13
CC(=O)c1sc(NC(=O)CCc2ccccc2)nc1C | -39 | x | -57 | 3 | -29 | -14
SMILES | TROY signal inh | TRPM1 prom inh | Peg3 prom inh | EBV LMP1 NFkB | Shn3 inh set2 | TWEAK-Fn14 inh
CCC(C(=O)N1CCc2ccccc2C1)n1nc(C)n2c(cc3occc32)c1=O (stereo not drawn) | x | -5 | 19 | 2 | 3 | 81*
Cc1nnc(SCC(=O)Nc2ccc(S(N)(=O)=O)cc2)n(N)c1=O | -53 | -6 | 0 | 3 | -6 | -4
COc1ccc(-c2cc(=O)oc3c(C)c(O)ccc23)cc1 | 61* | -9 | 40 | -5 | -5 | 72*
CCN(CC)C(=O)C1CCCN(C(=O)c2ccc3nc(-c4cccc(OC)c4)oc3c2)C1 (stereo not drawn) | -42 | x | -81 | -7 | -11 | -6
O=C(CSc1nc2ccccc2c(=O)n1Cc1ccco1)c1ccc(F)cc1 | 64* | -14 | -45 | 3 | 46 | 58*
Cc1cc(Cl)n2nc(C)c(-c3ccc(Cl)cc3)c2n1 | -10 | 1 | 104* | 0 | 38 | 13
COc1ccc(-n2cc(CNCC3CCOCC3)c(-c3cccc(F)c3)n2)cc1 | -42 | 2 | -11 | -6 | -15 | 84*
CN1CCN(c2ccc(NC(=S)NC(=O)c3cccc4ccccc34)cc2)CC1 | -20 | 64* | 69* | -11 | 6 | -45
CCN1CCN(c2ccc(S(=O)(=O)N3CCCCC3)cc2NC(=O)c2ccc([N+](=O)[O-])o2)CC1 | 4 | 95* | 24 | -20 | -51 | 0
COc1ccc(C(NC(=O)c2cccnc2)c2cc(Cl)c3cccnc3c2O)cc1OC (stereo not drawn) | 17 | 19 | 34 | 35 | 93* | 15
Nc1nnc(-c2cccnc2)s1 | 3 | 9 | 0 | -5 | 0 | 1
c1ccc(-n2nnnc2Sc2ncnc3sc4c(c23)CCCC4)cc1 | 73* | 63* | 68* | -10 | u | 100*
O=C(O)C1=CC2C=C(Cl)C=CC2OC1=O (stereo not drawn) | -11 | 10 | 6 | -8 | 9 | -2
Cc1ccoc1C(=O)N1CCN(C(=O)c2occc2C)CC1 | 11 | 4 | 6 | 4 | -4 | 21
Cc1ccc(-n2ncc3c(N4CCCC4)ncnc32)c(C)c1 | -54 | -29 | -177 | -24 | -84 | 4
Oc1c(Cl)cc(Cl)cc1/C=N/Nc1ncc(Br)cn1 | -9 | 66* | 38 | u | 90* | -11
O=C(Cc1cccc(C(F)(F)F)c1)NCC(=O)Nc1cc(Cl)ccc1Cl | -26 | 4 | 27 | 5 | 1 | -14
N#Cc1cc2c(cc1NC(=O)CCn1cnnn1)OCO2 | -38 | -2 | -4 | 1 | -2 | 6
Cc1cc(/C=N/n2cnnc2)c(C)n1-c1ccc(OCc2ccc(Cl)cc2)cc1 | -22 | 0 | -35 | 7 | 77 | 63*
NC(Cc1ccc(F)cc1)c1csc(NC(=O)NC(c2ccccc2)c2ccccc2)n1 (stereo not drawn) | 23 | x | 96* | x | 39 | 12

Screening results from PubChem BioAssay.
